What is called AC50 is the midpoint of the concentration-response curve, whichever way the signal moves.

Records with an inconclusive call do not appear. Calls of active or inactive are those of the source. Rule for the calls: active = hit-call score of the fitted dose curve at least 0.9, where 1 is the maximum; inconclusive = response in the unintended direction; inactive = score below 0.9.

The test is described as follows: ACEA_ER_AUC_viability: ACEA Biosciences xCELLigence Real-Time Cell Analysis on Estrogen Receptor Agonism for Viability (AID 2283782).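 Note: hit means loss of impedance signal meaning reduced cell growth or viability.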 A digest of the protocol: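 Continuous-exposure impedance cell analysis uses T-47D cells in charcoal-stripped serum, eight 1:4 dilutions topping at 100 uM final, biological duplicate. Area under the growth curve at 80 h is fitted against DMSO baseline.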
Turning to `COC(=O)c1ccc(C)cc1`, the compound was classed as inactive. The same measure, in the same setting: the same measure for `O=C(O)c1cccc([N+](=O)[O-])c1`: “inactive”. Turning to `C=C[Si](OCC)(OCC)OCC`, the outcome was inactive.

For the compound `CC(C)(COC(=O)c1ccccc1)COC(=O)c1ccccc1`, the AC50 was 72.8 µM (active). As to `Nc1cccc(S(=O)(=O)c2cccc(N)c2)c1`, the compound was called inactive. The same measure, in the same setting: as for `CC(C)CCCCCCCOC(=O)c1ccc(C(=O)OCCCCCCCC(C)C)c(C(=O)OCCCCCCCC(C)C)c1`, the entry is “inactive”. `c1ccc2sc(SN(C3CCCCC3)C3CCCCC3)nc2c1`: the AC50 was 81.8 µM (active). As to `Clc1nc(C(Cl)(Cl)Cl)c(Cl)c(Cl)c1Cl`, the AC50 is 24.1 µM (active). Regarding `COc1cc(C=O)ccc1OC(=O)C(C)C`, the compound was classed as inactive. For the compound `CC(=O)c1c(C)cc(C(C)(C)C)cc1C`, the AC50 was 77.7 µM (active). Consider `CC(C)C(C)(C)C(C)(C)C(C)(C)S`, for which the compound was classed as inactive. As to `CC(CN1c2ccccc2Sc2ccccc21)N(C)C` (stereo not drawn), the AC50 is 17.2 µM (active). For `C=C(C)[C@@H]1CCC2=CC(=O)C[C@@H](C)[C@]2(C)C1`, the AC50 is 80.7 µM (active). Turning to `Fc1c(F)c(F)c(Br)c(F)c1F`, the compound was called inactive. The same measure, in the same setting: as for `CC(C)[C@H]1CC[C@@H](C)CC1=O`, the entry is “inactive”; as for `Clc1ccc(Cl)c(Cl)c1Cl`, “inactive”. Take `CCCCCCCCC`: the call was inactive. For `CCCC(=O)OCCC(C)CCC=C(C)C` (stereo not drawn), the AC50 is 77.8 µM (active).

Regarding `CCN(CC)c1ccc2c(-c3ccccc3C(=O)O)c3ccc(=[N+](CC)CC)cc-3oc2c1`, the AC50 is 29.1 µM (active). Consider `CC1(C)[C@@H]2CC[C@@]1(C)[C@H](O)C2`, for which the compound was classed as inactive. For `CC1CCC2CC1C2(C)C` (stereo not drawn), the compound was classed as inactive. On to `CC(C)=CCCC(C)CC=O` (stereo not drawn), for which the compound was classed as inactive. Still for that read-out and setting: as for `CCC(=O)OCc1ccccc1`, the entry is “inactive”. Regarding `NC(=O)c1ccccc1Cl`, the AC50 was 27.1 µM (active). With `C=C(C)C(=O)O[C@H]1C[C@@H]2CC[C@@]1(C)C2(C)C`, the result was inactive. `O=C1CCCCCCCCCCCCCCO1`: the compound was classed as inactive. The same measure, in the same setting: as for `CC1(C)[C@H]2CC[C@]1(C)[C@H](O)C2`, the entry is “inactive”; as for `CC(C)c1ccc(C(C)C)cc1`, “inactive”; as for `O=P(c1ccccc1)(c1ccccc1)c1ccccc1`, “inactive”. Still for that read-out and setting: as for `[Ca+2]`, the entry is “inactive”; as for `NCCCCCCN`, “inactive”. As to `CC(C)=CCC[C@](C)(O)[C@@H]1CC=C(C)CC1`, the AC50 was 84.5 µM (active). Turning to `CCCCCCCCCCCCCC(=O)O`, the result was inactive.

Values taken from PubChem BioAssay (EPA / NIEHS).
